# Screening results deposited in PubChem BioAssay by National Center for Advancing Translational Sciences (NCATS).
# In the library only some 12% were active in any assay of this set; here they are far more common.
# Sfp inh: qHTS Assay for Inhibitors of Bacillus subtilis Sfp phosphopantetheinyl transferase (PPTase) | 4'-phosphopantetheinyl transferase ffp (Bacillus subtilis), Q9F4F7 | Biochemical Sfp PPTase activity, qHTS | Potency, µM, inactives show largest response in the series, negative = inhibition, most hits filed as inhibitors | 310,000 tested, 3.5% active;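 further: the enzyme is Sfp with the accession as filed and its product quenches rhodamine fluorescence; 0% = enzyme reaction without inhibitor and -100% = no enzyme wells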
#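 Step 1, compound plus 15 nM Sfp-PPTase, 15 min, room temperature. Step 2, add rhodamine-CoA (5 uM) and BHQ-2-YbbR (12.5 uM). Step 3, read 525/598 nm fluorescence at 0 and 30 min.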
# L3MBTL1 block: qHTS Assay for the Inhibitors of L3MBTL1; Lethal(3)malignant brain tumor-like protein 1 (Homo sapiens), Q9Y468; AlphaScreen L3MBTL1–H3K9me1 peptide binding; Potency, µM (series often up to 57.1 µM), inactives show at the highest dose activity, negative = inhibition, hits mostly inhibitors; 230,000 tested, 0.66% active; AID 485360, 2010; further: on the % scale 0 is the no-effect control and ±100 the full control effect; nearly all actives have a fitted effect of over 60% in size
#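 L3MBTL1 (50 nM) pre-complexed 30 min with biotinylated H3(1-15)K9me1 peptide (75 nM), then compounds added for 30 min at room temperature; AlphaScreen streptavidin donor/nickel chelate acceptor beads (10 ug/mL final) read after 30 min dark incubation.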
# G9a inh: qHTS Assay for Inhibitors of Histone Lysine Methyltransferase G9a; Histone-lysine N-methyltransferase EHMT2 (Homo sapiens), Q96KQ7; G9a H3K9 monomethylation, AlphaScreen, 2 h; 350,000 tested, 8.8% active; Potency, µM (series often up to 102 µM), without a hit: at the highest dose activity, negative = inhibition, most hits filed as inhibitors; further: on the % scale 0 is the no-effect control and ±100 the full control effect; nearly all actives have a fitted effect of over 75% in size
# Target sequence (Q96KQ7 913-1193 limits assumed): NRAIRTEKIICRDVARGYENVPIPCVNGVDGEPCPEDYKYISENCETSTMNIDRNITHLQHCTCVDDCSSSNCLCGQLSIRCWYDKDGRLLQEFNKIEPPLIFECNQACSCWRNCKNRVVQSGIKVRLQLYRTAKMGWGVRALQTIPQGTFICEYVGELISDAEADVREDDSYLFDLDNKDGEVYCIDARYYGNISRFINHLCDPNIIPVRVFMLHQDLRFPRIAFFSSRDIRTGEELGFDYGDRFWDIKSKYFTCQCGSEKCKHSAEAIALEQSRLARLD
#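 Compounds were preincubated with 20 nM G9a for 15 min, after which biotinylated H3K9 peptide (500 nM) and SAM (20 uM) started a 2 h room-temperature reaction. Monomethylated product was quantified by antibody-based AlphaScreen chemiluminescence.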
# HP1b chromo inh: HTS for Inhibitors of HP1-beta Chromodomain Interactions with Methylated Histone Tails | AID 540317, 2011 | AlphaScreen HP1-beta / biotin-H3K9me3 peptide binding | 390,000 tested, 0.56% active | Potency, µM (series often up to 114 µM), inactives show at the highest dose activity change, negative = inhibition, most hits filed as inhibitors | Chromobox protein homolog 1 (Homo sapiens), P83916; further: nearly all actives have a fitted effect of over 70% in size
# Target sequence (P83916 whole entry, looked up): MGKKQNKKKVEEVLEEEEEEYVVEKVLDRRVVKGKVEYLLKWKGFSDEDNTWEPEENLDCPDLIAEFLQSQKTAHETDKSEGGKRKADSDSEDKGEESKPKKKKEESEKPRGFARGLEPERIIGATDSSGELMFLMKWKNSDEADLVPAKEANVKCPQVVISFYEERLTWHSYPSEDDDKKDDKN
#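 AlphaScreen: HP1-beta (50 nM) preformed 30 min with biotin-H3(1-18)K9me3 peptide (50 nM) in PBS pH 7.4, 0.01% Tween-20. Compound added for 30 min at RT, then streptavidin donor/nickel chelate acceptor beads (10 ug/mL) for 30 min.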
# JMJD2A Tudor: qHTS Assay for Inhibitors of JMJD2A-Tudor Domain | Lysine-specific demethylase 4A (Homo sapiens), O75164 | AlphaScreen JMJD2A-Tudor / H3K4me3 peptide binding | Potency, µM (highest dose often 114 µM), inactives show top-dose activity change, negative = inhibition, usual class: inhibitors | 390,000 tested, 4.4% active | AID 504339, 2011; further: on the % scale 0 is the no-effect control and ±100 the full control effect; nearly all actives have a fitted effect of over 50% in size
# BAZ2B block: qHTS Assay for Inhibitors of BAZ2B. Bromodomain adjacent to zinc finger domain protein 2B (Homo sapiens), Q9UIF8. AlphaScreen BAZ2B-H3K14Ac peptide displacement. Potency, µM (series often up to 114 µM), inactives show at the highest dose activity change, negative = inhibition, usual class: inhibitors. 360,000 tested, 4.4% active; further: on the % scale 0 is the no-effect control and ±100 the full control effect; nearly all actives have a fitted effect of over 60% in size
#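 BAZ2B (50 nM) with biotin-H3(5-23)K14Ac peptide (50 nM) in PBS pH 7.4, 0.01% Tween-20, preformed 30 min, then compound 30 min at room temperature; top concentration 110uM. AlphaScreen streptavidin donor/nickel chelate acceptor beads (10 ug/mL final), 20 min dark, signal read.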
# The depositor's hits bear a star; ? = inconclusive; / = no result given; [ ] = another dose, or the depositor's remark. The call rests on the fitted dose curve; in most records, active means well fitted curve in the direction sought with a large enough effect; inconclusive means small, poorly fitted or top-dose-only effect, or another doubt; inactive means no such curve, though single readings can be large; an effect the other way counts as inactive or inconclusive. Potency means the concentration at half of the fitted maximal effect.
SMILES,Sfp inh,L3MBTL1 block,G9a inh,HP1b chromo inh,JMJD2A Tudor,BAZ2B block
CCOC(=O)c1cnc2c(C)cccc2c1Nc1ccc(N2CCOCC2)cc1,-29%,?,28µM*,/,/,14µM*
CCN(CC)c1ccc(NC(=O)CSc2nnc(N)s2)cc1C,9%,/,56µM*,39%,-19%,-18%
COc1cc(C2C(C#N)=C(N)Oc3c2oc(CO)cc3=O)ccc1OC(C)C (stereo not given),-29%,2%,?,13%,16µM*,-5%
Cc1cccc(CNc2ncncc2-c2ccccc2Cl)c1,9%,/,-40%[0.501 µM],/,/,/
Cc1noc(C)c1S(=O)(=O)N(CC(=O)NCCc1ccc(Cl)cc1)c1ccc(C(C)C)cc1,/,/,1µM*,58%,0%,/
COc1cc(/C=N/N=C2/NC(=O)C(Cc3ccccc3)S2)ccc1O (stereo not given),21%,/,-4%,34%,-10%,5%
CN1CCN(C2=CC3=CC(=C(C#N)C#N)CCC3CC2)CC1 (stereo not given),-5%,/,?,1%,-21%,?
O=C(c1ccc2c(c1)OCO2)N1CCN(S(=O)(=O)c2ccc(Cl)cc2)CC1,18%,/,-4%[59 µM],44%,-4%,14%
CC(C)CNC(=O)C(=O)NNC(=O)C1CCCCC1,-20%,6%,20µM*,26%,?,-5%
CCOC(=O)c1c2c(n(-c3ccc(OC)cc3)c1C)C(=O)C(=O)c1ccccc1-2,/,/,/,?,18µM*,/
COCC(=O)Nc1ccc(S(=O)(=O)NCC2CCCO2)cc1 (stereo not given),11%,11%,25%,12%,0%,1%
NS(=O)(=O)c1ccc(NC(=O)CN2CCCc3ccccc32)cc1,12%,/,28µM*,9%,-20%,-26%
COc1nccnc1NS(=O)(=O)c1ccc(NC(=S)NC(=O)c2ccc(F)c(F)c2)cc1,-25%,0%,50µM*,-2%,-14%,?
CCCCn1c(CCl)nc2cc(S(=O)(=O)N3CCOCC3)ccc21,/,7%,/,20%,-14%,/
O=[N+]([O-])c1ccc(Cl)c(/C=N/N2CCN(Cc3ccc(Cl)cc3)CC2)c1,-3%,/,10µM*,23%,23%,22µM*
CN1CCN(c2ccc(C(=O)c3ccc(Br)cc3)cc2[N+](=O)[O-])CC1,6%,-25%,45µM*,?,22µM*,40µM*
COc1ccc(S(=O)(=O)N2CCC(n3c(C(F)(F)F)nc4cccnc43)CC2)cc1OC,/,/,-4%[59 µM],26%,-23%,-11%
COc1ccccc1OCCn1c(=O)n(C)c2ccccc21,14%,1%,39%[12.7 µM],35%,-3%,-29%
CCOCc1nnc(NC(=O)COc2ccc3c(c2)OCO3)s1,-8%,/,?,-26%,-30%,-24%
Cc1ccc(C)c(OCCCC(=O)Nc2ccc(N3CCOCC3)cc2)c1,-3%,?,40µM*,/,/,?
Cc1cc(C)nc(SCC(=O)N/N=C/c2cc(C)n(-c3ccccc3C)c2C)n1,-23%,-13%,50µM*,?,?,45µM*
Cc1ccc(C(=O)/C=C/c2cn(CC(O)CN3CCCCCC3)c3ccccc23)cc1 (stereo not given),/,/,?,-21%,50µM*,?
COc1ccc(NC(=O)CN2CCc3ccccc3C2)cc1,/,/,/,?,22µM*,/
CCC1CN(C(=O)N2CCC(C(=O)NCCc3ccc(OC)cc3OC)CC2)c2ccccc2O1 (stereo not given),25%,/,28%,33%,-21%,-26%
COc1ccc(OC)c(CN2CCCCCC2)c1,10%,0%,45µM*,?,14µM*,79µM*
SMILES,Sfp inh,L3MBTL1 block,G9a inh,HP1b chromo inh,JMJD2A Tudor,BAZ2B block
CCN1C(=O)[C@H]2[C@H]3[C@H](O)[C@H](O)C/C(=N/OC[C@@H](O)[C@H]4O[C@H]5OC(C)(C)O[C@H]5[C@@H]4O)[C@@H]3CC[C@@H]2C1=O,24%,/,/,/,/,/
CCOc1ccc(C(=O)CCN2CCCCC2)cc1,-3%,?,8.9µM*,53%,5%,39%
CCN(CC)C(=O)C1CCN(Cc2ccc(OCc3ccccc3)c(OC)c2)CC1,-6%,7%,50µM*,?,11µM*,56µM*
CC1=CC(C)(C)[N+](C)(C)c2ccc(C)cc21,15%,10%,56µM*,9%,?,?
Cc1ccccc1Nc1nc(NCc2ccco2)c2ccccc2n1,?,/,?,?,56µM*,?
Cc1ccc(S(=O)(=O)c2nc(-c3ccccc3Cl)oc2N2CCCCCC2)cc1,/,/,7.1µM*,?,-33%,?
CCc1ccc(/C=C2/Sc3ccccc3N(CC(=O)NCCCN3CCOCC3)C2=O)cc1,-26%,/,-12%,-9%[57 µM],?,35µM*
CC1CN(S(=O)(=O)c2ccc(CN3C(=O)c4cccnc4C3=O)cc2)c2ccccc2O1 (stereo not given),12%,/,-42%,30%,-8%,-28%
Cc1ccc(O)c(C=Nc2cc(C)ccc2O)c1,-8%,-8%,-17%[59 µM],15%,-24%,-8%
CC(C)c1cccc(-c2ccc3c(c2)S(=O)(=O)c2cccc(C(=O)NCc4ccco4)c2C3=O)c1,/,-26%,/,28%,?,/
Cc1cc(NN)nc(Cc2ccccc2)n1,50µM*,/,18%,23%,-3%,-32%
COc1cccc(NC(=O)CN(C)S(=O)(=O)c2cccs2)c1,/,/,-8%[59 µM],5%,-16%,0%
COC(=O)[C@@]1(Cc2ccc(F)cc2)[C@H]2c3cc(C(=O)N4CCCC4)n(CCCNc4ncc(C(F)(F)F)cc4Cl)c3C[C@H]2CN1C(=O)c1ccccc1,4%,-9%,32µM*,4%,?,-35%
